Bioassay records: PubChem BioAssay, National Center for Advancing Translational Sciences (NCATS)
HT1080-NT tox: kills 2HG-producing HT-1080-NT fibrosarcoma cells; Potency, µM (series often up to 46.1 µM), usual class: cytotoxic; HT-1080-NT fibrosarcoma viability, CellTiter-Glo ATP luminescence, 48 h; actives 1.6% (n = 360,000); AID 686970;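 also: NT is the 2HG producing partner of a matched IDH1 knockdown line; nearly all actives have a fitted effect of over 55% in size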
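HT-1080-NT; 750 cells/well; 5% FBS RPMI; 48 h compound, 37 degrees C; CellTiter-Glo luminescence; curve fitting and curve-class assignment.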
Giardia kill: Giardia lamblia killing; Giardia lamblia trophozoite viability; activity change, % at 7.66 µM, hits read low; actives 0.15% (n = 340,000); in the data active = activity change below about -80%; inconclusive = between about -30% and that limit;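 also: parasites exposed to compound for two days anaerobically before the ATP read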
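Luminescent ATP signal served as the viability read-out, measured 15-30 min after adding ATP detection reagent to trophozoites that had been incubated with compounds for 48 hrs at 37 deg C anaerobically at 100 cells/well.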
TGFb SMAD3 inh: blocks TGF-b signaling. HepG2 CAGA-GFP TGF-b/SMAD3 reporter, GFP fluorescence, 18 h; TGF-beta stimulated, 500 pg/mL final. Potency, µM (highest dose often 46.1 µM), most hits filed as inhibitors. actives 1.2% (n = 410,000). AID 588855; also: nearly all actives have a fitted effect of over 65% in size
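HEPG2 CAGA-GFP reporter cells (1000/well, DMEM with 1% FBS) received compounds, then recombinant TGF-beta at 500 pg/mL final for 18 hours at 37 degrees C. Per-cell GFP summed per well was normalised to unstimulated and stimulated DMSO controls before curve fitting.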
HT1080 IDH1KD tx: kills HT-1080 cells with IDH1 knockdown | HT-1080 IDH1 knockdown viability, ATP luminescence, 48 h | Potency, µM (series often up to 46.1 µM), hits mostly cytotoxic | actives 2% (n = 360,000) | AID 686971
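Viability of IDH1-knockdown HT-1080 fibrosarcoma cells was assessed by CellTiter-Glo after 48 h at 37 °C with titrated compound; concentration-effect curves were classified by fit quality and response size.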
IL1B secr inh: blocks inflammasome-driven IL-1 beta release; activity change, % at 57.5 µM; AID 743279; THP-1 LPS/ATP IL-1B secretion, AlphaLISA, 16 h; active compounds read low; actives 4.7% (n = 360,000); in the data active = activity change below about -50%; inconclusive = mostly about -30% to -49%
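THP-1 cells pretreated 1 hr with compounds (up to 57.5 uM final), then stimulated with LPS (250 ng/mL final) plus ATP (1.25 mM final); secreted IL-1B measured by AlphaLISA after 16 hr, decreased signal indicating inhibition.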
HepG2 viability: kills HepG2 cells in TGF-b inhibitor counter-screen. HepG2 CAGA-GFP viability, ATP luminescence, 18 h. Potency, µM (doses to about 46.1 µM), hits mostly cytotoxic. actives 0.76% (n = 410,000). AID 588856
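CellTiter-Glo luminescence gave cytotoxicity after 18 hours at 37 degrees C. The cells were HepG2 CAGA-GFP in 1% FBS DMEM, stimulated with 500 pg/mL TGF-beta after compound addition. %Activity was normalised to no-cell wells (complete cell-killing) and DMSO (no toxicity), and curves were fitted and classified.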
Hits are given with their value; 0 = inactive; ? = inconclusive; - = no result shown; [ ] = remark or other dose. Most compounds without a hit are left out; they make up all but 6.5% or so of the library. Unless noted, calls follow the shape of the dose curve; as a rule, active = well fitted curve in the direction sought with a large enough effect; inconclusive = small, poorly fitted or top-dose-only effect, or another doubt; inactive = no such curve, though single readings can be large; an effect the other way counts as inactive or inconclusive.

SMILES | HT1080-NT tox | Giardia kill | TGFb SMAD3 inh | HT1080 IDH1KD tx | IL1B secr inh | HepG2 viability
O=C1/C(=C\c2ccc(O)c(O)c2)SC(=S)N1Cc1ccccc1 | ? | 0 | ? | ? | -87.4 | 0
Cc1c(CCOC(=O)C23CC4CC(CC(C4)C2)C3)sc[n+]1Cc1ccccc1 | 0 | 0 | 0 | 0 | 0 | 0
COc1ccc(N2CCC(CNS(=O)(=O)c3cccc(C(F)(F)F)c3)C2)cc1 (stereo not drawn) | 0 | 0 | ? | 0 | 0 | 0
CCc1nc2ccc(C(=O)NCCc3ccccn3)cn2c1N(CCC(C)C)CCN(C)C | 0 | - | 0 | 0 | 0 | 0
CCCCCCOc1ccc(/C(C)=N/NC2=NCCN2)cc1 | 0 | 0 | ? | 0 | -56 | 14µM
CC[n+]1c(/C=C(\C)Nc2ccccc2)sc2ccccc21 | 0 | 0 | 0 | 0 | -80 | 0
O=C(NC(=S)NN1CCCCC1c1cccnc1)c1ccc(Br)cc1 (stereo not drawn) | 0 | 0 | 0 | 0 | -55 | 0
O=C(Nc1nc(=O)c2ccccc2s1)c1ccc(F)cc1 | 16µM | 0 | ? | 1.4µM | -99 | 0
CCOc1cc(C(c2c(C)[nH]n(-c3ccccc3)c2=O)c2c(C)[nH]n(-c3ccccc3)c2=O)ccc1O | - | - | 11µM | - | - | 8.9µM
Cc1cc(N(C)Cc2ccccc2)nc2cc(O)ccc12 | ? | 0 | 0 | ? | -56 | 0
CC(C)Oc1ccc(S(=O)(=O)N2CCOCC2)cc1NC(=O)CC1CCCC1 | 0 | 0 | 0 | 0 | 0 | 0
CCN(CC)S(=O)(=O)c1ccc2c(c1)N(CC(=O)N(CCc1ccncc1)C(C)C)C(=O)CO2 | 0 | 0 | 0 | 0 | 0 | 0
Cc1cc(C)n(CC(O)Cn2c3ccc(Br)cc3c3cc(Br)ccc32)c(=O)n1 (stereo not drawn) | ? | 0 | ? | ? | -68 | 0
CC(=O)c1c(C)[nH]c(C(=O)OCc2nnc(-c3ccc([N+](=O)[O-])cc3)o2)c1C | 23.1µM | 0 | 0 | ? | 0 | 0
Cc1ccc(C)c(NC(=O)CSc2nc3c(c(=O)n2C)SC(C)C3)c1 (stereo not drawn) | 0 | 0 | 0 | 0 | 0 | 0
CC(C)(C)NC(=O)CN1CCN(C(=O)CCl)CC1 | ? | 0 | ? | ? | -79 | 0
COc1ccc(C(CNC(=O)CSc2ccc(Br)cc2C)N2CCOCC2)cc1 (stereo not drawn) | 0 | 0 | 0 | 0 | 0 | 0
CC1(C(=O)NCc2ccc(Cl)cc2)CCN1C(=O)Cc1ccc(Cl)cc1Cl (stereo not drawn) | 0 | - | 0 | 0 | 0 | 0
COc1ccccc1N1CCN(CCCNC(=O)c2cnn(-c3cccc(Cl)c3)c2C2CCN(C(=O)OC(C)(C)C)CC2)CC1 | - | - | 12.6µM | - | - | 12.6µM
CCc1cc(Cn2nc(-c3ccccc3)cc2C(=O)NCc2cccc(Br)c2)on1 | 0 | 0 | ? | 0 | -52.5 | 0
O=c1c2cc(NC(=S)NC3CCN(Cc4ccccc4)CC3)ccc2nc2n1CCCCC2 | ? | 0 | ? | 18µM | 0 | 0
C[C@@]12C(=O)Nc3ccc(Cl)cc3C(=O)N1[C@H]1c3cc(Cl)ccc3OC[C@@H]1[C@@H]2c1ccccc1 | 0 | 0 | 0 | 0 | 0 | 0
O=C(Nc1cccc(S(=O)(=O)C(F)F)c1)c1ccc(S(=O)(=O)N2CCCC2)cc1 | ? | 0 | 0 | 0 | -88 | 0
Nc1ncc(-c2ccccc2)c(-c2ccc(OCc3ccccc3)cc2O)n1 | ? | 0 | ? | ? | -103 | 18µM
CCCc1nc2ccc(NC(=O)c3cccs3)cc2c(=O)n1Cc1ccc(Cl)cc1 | 0 | 0 | 0 | 0 | 0 | 0
SMILES | HT1080-NT tox | Giardia kill | TGFb SMAD3 inh | HT1080 IDH1KD tx | IL1B secr inh | HepG2 viability
CCN(Cc1ccccc1)C1CCN(Cc2ccc(SC)cc2)CC1 | 0 | 0 | 0 | 0 | -72 | 0
COc1cccc(CC2(CO)CCCN(Cc3cn(C)c4ccccc34)C2)c1 (stereo not drawn) | 0 | 0 | ? | 0 | 0 | 0
CCCCNC(=S)N(CCO)Cc1cc2cc3c(cc2[nH]c1=O)OCCO3 | 0 | 0 | 0 | 0 | 0 | 0
COC(=O)N(C)C[C@@H]1OCc2cn(nn2)CCCC(=O)N([C@H](C)CO)C[C@H]1C | 0 | - | 0 | 0 | 0 | 0
O=C1C(Nc2ccccc2)=C(N2CCCCC2)C(=O)c2ccccc21 | ? | 0 | 0 | ? | 0 | 0
O=C(Nc1ccc(-c2cn3ccccc3n2)cc1)c1cccs1 | 0 | 0 | ? | ? | -93 | 0
COc1ccc(-n2cc3c(c2-c2cccc(Br)c2)c(=O)n(C)c(=O)n3C)cc1OC | - | - | 0 | - | - | 0
CC1=[N+](C)c2c(ccc3cccnc23)C1(C)C | ? | 0 | ? | ? | -112.4 | 0
CC(C)(C)S(=O)(=O)c1nc2ccccc2s1 | 0 | 0 | 0 | 0 | ? | 0
CNC[C@H](CC1CCCCC1)NC[C@H](CO)NCCc1cccc(C(F)(F)F)c1 | ? | 0 | ? | ? | -60 | 0
CCC(=O)Nc1ccc(N/C(N)=N/c2nc(C)cc(C)n2)cc1 | 0 | 0 | ? | 0 | ? | 0
CN(C)c1nc(SCC(=O)Nc2ccccc2)nc(N2CCOCC2)n1 | 0 | 0 | 0 | 0 | 0 | 0
COCCn1c(=S)[nH]c2cc(C(=O)N3CCN(Cc4ccccc4)CC3)ccc2c1=O | 0 | 0 | - | 0 | - | -
CN[C@H]1C[C@H]2c3[nH]c4ccc(-c5cccc(C)c5)cc4c3CCN2C[C@H]1[C@H](C)O | 16µM | - | ? | ? | ? | 0
Cc1nc(S(=O)(=O)N2CCN(C3c4ccccc4-c4ccccc43)CC2)cn1C | 0 | 0 | 0 | 0 | 0 | 0
CC1(C)NC(=O)N(CC(=O)N2CCN(c3cccc(Cl)c3)CC2)C1=O | 0[9.24 µM] | 0 | 0 | 0 | 0 | 0
O=S(=O)(Nc1ccc(-n2cccc2)cc1)c1ccc(Cl)c(Cl)c1 | ? | 0 | 11µM | 0 | 0 | 0
CC(=O)N1c2ccc(S(=O)(=O)NCCC(=O)Nc3ccc(Br)c(C)c3)cc2CC1C (stereo not drawn) | - | - | 11µM | - | - | 0
CCc1ccc2[nH]c(=O)c(CN(Cc3ccccc3)Cc3nnnn3Cc3ccco3)cc2c1 | 0 | 0 | 0 | ? | -54 | 0
CCc1ccc(C2c3c(-c4cc(C)ccc4O)n[nH]c3C(=O)N2Cc2cccnc2)cc1 (stereo not drawn) | - | - | ? | - | - | 20µM
CCCCN(CC)CCCNC(=O)c1cc2c(=O)[nH]c3ccccc3c2s1 | ? | 0 | 0 | ? | -73.2 | 0
O=C1c2ccccc2-c2cccc(C(=O)N3CCN(C(=O)c4ccccc4)CC3)c21 | 0 | 0 | 0 | 0 | 0 | 0
COc1ccc(-c2nc3ccccc3[nH]2)cc1 | 10µM | ? | 0 | 11µM | 0 | 7.9µM
CC(C)(C)c1ccc(CC(=O)N2CCC2(C)C(=O)NCc2ccc(Cl)cc2)cc1 (stereo not drawn) | ? | - | ? | 26µM | 0 | 0
Cc1ccc(S(=O)(=O)c2nc(-c3ccccc3Cl)oc2N(C)C)cc1 | ? | 0 | 0 | ? | 0 | 0
